The structures appear in SMILES notation. Values without a mark were called inactive. The source made the active and inactive calls.
Also: test concentration not given here.

A short description of the first assay: fission yeast growth modulation, primary screen, strain 972, OD600, 24 h, no modulator (AID 1090).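 Also: basal condition with compound alone and no growth modifier present.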 As to conditions: S. pombe 972 growth, higher = more signal, called active from +8 up or from −8 down.
`COC(=O)C1(CC(C)C)C=C2C(=C(c3ccccc3)C(=O)C2C)CN1` (configuration not stated): the z-score is 0.424. Still for that read-out and setting: the figure for `COc1ccc(CCNC(=O)[C@@H]2c3ccccc3C(=O)N(C3CCCCC3)[C@H]2c2ccc(CO)cc2)cc1` is -0.838; for `CCCCCN1CC=CC23O[C@@H]4C=CCCOC(=O)C4[C@H]2C(=O)N(CCCCCCO)[C@@H]3C1=O` (some centres not stated) it is -0.0045. Take `CCOC(=O)C[C@H]1[C@H](OC(=O)c2ccc(-c3ccccc3)cc2)[C@@H](NC(=O)CC(C)C)c2cc(OCCCO)ccc2N1C(=O)c1ccc2ccccc2n1`: the z-score was -0.832. Still for that read-out and setting: as for `COC(=O)C(CC#Cc1ccc2c(c1)[C@]1(C(=O)N2)[C@H](c2ccc(O)cc2)N2[C@H](c3ccccc3)[C@H](c3ccccc3)OC(=O)[C@H]2[C@@H]1C(=O)NC[C@H](O)c1ccccc1)C(=O)OC`, the figure is 0.174; as for `COC(=O)[C@]1(CCS(=O)(=O)c2ccccc2)N=C(c2ccc(OCCCO)cc2)O[C@@H]1c1ccccc1N=[N+]=[N-]`, -2.44. The same measure, in the same setting: the figure for `O=C1C2C=CC(C(O)C3CC=CCC3)N(Nc3ccccc3)C2C(=O)N1c1ccccc1` (configuration not stated) is -0.428; for `CCOC(=O)C[C@H]1[C@H](OC(=O)c2cc3ccccc3oc2=O)[C@@H](NC(=O)c2ccccc2)c2cc(OCCCO)ccc2N1C(=O)c1ccccc1` it is -1.64; for `COc1ccc([Si](C)(C)[C@H]2[C@H](CC(=O)N3Cc4ccccc4C[C@H]3CO)O[C@@]3(C(=O)N(Cc4ccc(N5CCOC5=O)cc4)c4ccccc43)[C@@H]2C)cc1` it is -0.053. Same read-out and setting: the figure for `CC1CC/C=C\[C@H]2OC34C=CCN(C(C)C)C(=O)[C@H]3N(CCO)C(=O)[C@@H]4C2C(=O)O1` (some centres not stated) is -0.486; for `COCCCNC(=O)[C@@H]1c2ccccc2C(=O)N(C(C)C)[C@H]1c1ccc(CO)cc1` it is 0.439; for `COc1cccc(C)c1NC(=O)O[C@H]1[C@H](OC(=O)Nc2ccccc2-c2ccccc2)[C@H](OC(=O)Nc2ccccc2-c2ccccc2)[C@@H](OC)O[C@@H]1CO` it is 0.671. `CC(C)c1ccc(NN2C(C(O)c3ccc(F)cc3)C=CC3C(=O)N(c4ccccc4)C(=O)C32)cc1` (configuration not stated): the z-score is 0.842. Same read-out and setting: as for `C#CCN(Cc1ccccc1Br)[C@H](/C=C/c1ccccc1)[C@@H](O)Cc1ccccc1`, the figure is -12.7 (active); as for `[N-]=[N+]=Nc1ccccc1C[C@]1(C(=O)NCC(O)CO)COC(c2ccc(OCCCO)cc2)=N1` (some centres not stated), -0.13. Still for that read-out and setting: the figure for `O=C1O[C@@H](c2ccccc2)[C@@H](c2ccccc2)N2[C@@H](c3ccc(OCCO)cc3)[C@]3(C(=O)Nc4ccc(C#CC5=CCCCC5)cc43)[C@@H](C(=O)NC[C@H](O)c3ccccc3)[C@H]12` is 2.17. Same read-out and setting: the figure for `CCCC=C(CCC)[C@@H](NS(=O)(=O)c1ccc(C(F)(F)F)cc1)c1ccccc1` is 1.46; for `CCCCCCCCCC(O)C1C=CC2C(=O)N(c3ccccc3)C(=O)C2N1Nc1cc(OC)c(OC)c(OC)c1` (configuration not stated) it is 0.441; for `O=C(c1ccccc1)N1C(=O)[C@]2(Cc3ccccc31)N=C(c1ccc(OCCCO)cc1)O[C@@H]2c1ccccc1` it is 0.171.

For `CCCCC=C[C@@H](NC(=O)OCc1ccccc1Cl)c1ccccc1`, the z-score was 1.18. Still for that read-out and setting: as for `COc1cc(C(O)C2C=CC3C(=O)N(C)C(=O)C3N2Nc2ccccc2)cc(OC)c1OC` (configuration not stated), the figure is -0.549; as for `C=CC[C@H](OC(=O)Nc1ccc(SC)cc1)c1ccc(O)c2ccccc12`, -19.8 (active); as for `[N-]=[N+]=Nc1ccccc1C[C@@]1(C(=O)N2CCOCC2)N=C(c2ccc(OCCCO)cc2)O[C@@H]1c1ccccc1`, -2.77. Same read-out and setting: the figure for `COc1ccc(C(=O)Nc2ccc(CN3C(=O)[C@]4(O[C@H](CC(=O)N5Cc6ccccc6C[C@H]5CO)[C@@H]([Si](C)(C)c5ccc(OC)cc5)[C@@H]4C)c4ccccc43)cc2)cc1` is 1.04. Take `C=CCNC(=O)[C@@H]1[C@H]2C(=O)O[C@H](c3ccccc3)[C@H](c3ccccc3)N2[C@H](c2ccc(O)cc2)[C@@]12C(=O)N(C(=O)OCCOC)c1ccc(C#CC3=CCCCC3)cc12`: the z-score is 0.428.

With `C=CCOC(=O)[C@@]1(Cc2ccccc2)C[C@H]2CO[C@H](c3ccc(OC)cc3)N2C1=O`, the z-score was -3.58.

Another assay in a line: S. cerevisiae growth modulation with rapamycin, primary screen, strain BY4716, OD600, 96 h (AID 1091). As to conditions: higher = more signal, called active from +8 up or from −8 down.
Consider `Cc1ccc(NN2C(C(O)c3c(F)cccc3Cl)C=CC3C(=O)N(C4CCCCC4)C(=O)C32)cc1` (configuration not stated), for which the z-score was -0.262. The same measure, in the same setting: the figure for `CC(C)N1C(=O)C[C@@](C(=O)O)(c2ccc([N+](=O)[O-])cc2)[C@H]1c1ccc(CO)cc1` is -0.265; for `CCCN1C(=O)[C@@]2(Cc3ccccc31)N=C(c1ccc(OCCCO)cc1)O[C@H]2c1ccccc1` it is 0.99.

Regarding `C=CCN1C(=O)[C@]2(CCS(=O)(=O)c3ccccc3)N=C(c3ccc(OCCCO)cc3)O[C@@H]2c2ccccc21`, the z-score is 2.46.

In the case of `C=CC[C@@]1(C(=O)NCCCOC)N=C(c2ccc(OCCCO)cc2)O[C@@H]1c1ccccc1`, the z-score was -0.725. On the same count and under the same terms, the figure for `COC(=O)c1c(CC[C@@H](CO)NC(=O)N2CCC[C@H]2Cn2cc(C3(O)CCCCC3)nn2)oc(C(C)=O)c1C(=O)OC` is -1.28; for `COCC(=C=CC[C@H](O)c1ccc(OCCO)cc1)CCO` it is -0.274. For the compound `C=CCNC(=O)[C@@H]1[C@H]2C(=O)O[C@H](c3ccccc3)[C@H](c3ccccc3)N2[C@H](c2ccccc2OCCO)[C@@]12C(=O)N(C(=O)OCCOC)c1ccc(C#CC3(O)CCCCCC3)cc12`, the z-score is 5.23. Still for that read-out and setting: as for `COc1ccc([Si](C)(C)[C@@H]2[C@@H](CCO)O[C@]3(C(=O)N(Cc4ccccc4)c4ccc(N5C(=O)c6cccc7cccc5c67)cc43)[C@H]2C)cc1`, the figure is 37.1 (active); as for `C=CC[C@]1(C(=O)N2CCCCC2)N=C(c2ccc(OCCCO)cc2)O[C@H]1c1ccccc1CN=[N+]=[N-]`, -0.837; as for `COC(=O)C1(CC(C)C)C=C2C(=C(c3ccccc3)C(=O)C2C)CN1` (configuration not stated), 1.71. As for `COc1ccc(CCNC(=O)[C@@H]2c3ccccc3C(=O)N(C3CCCCC3)[C@H]2c2ccc(CO)cc2)cc1`, the z-score was 0.584. As to `CCCCCN1CC=CC23O[C@@H]4C=CCCOC(=O)C4[C@H]2C(=O)N(CCCCCCO)[C@@H]3C1=O` (some centres not stated), the z-score was -0.0168. Consider `CCOC(=O)C[C@H]1[C@H](OC(=O)c2ccc(-c3ccccc3)cc2)[C@@H](NC(=O)CC(C)C)c2cc(OCCCO)ccc2N1C(=O)c1ccc2ccccc2n1`, for which the z-score was -0.656. The same measure, in the same setting: the figure for `COC(=O)C(CC#Cc1ccc2c(c1)[C@]1(C(=O)N2)[C@H](c2ccc(O)cc2)N2[C@H](c3ccccc3)[C@H](c3ccccc3)OC(=O)[C@H]2[C@@H]1C(=O)NC[C@H](O)c1ccccc1)C(=O)OC` is -0.131; for `COC(=O)[C@]1(CCS(=O)(=O)c2ccccc2)N=C(c2ccc(OCCCO)cc2)O[C@@H]1c1ccccc1N=[N+]=[N-]` it is 35.7 (active); for `O=C1C2C=CC(C(O)C3CC=CCC3)N(Nc3ccccc3)C2C(=O)N1c1ccccc1` (configuration not stated) it is 0.662. Turning to `CCOC(=O)C[C@H]1[C@H](OC(=O)c2cc3ccccc3oc2=O)[C@@H](NC(=O)c2ccccc2)c2cc(OCCCO)ccc2N1C(=O)c1ccccc1`, the z-score was -0.277. The same measure, in the same setting: the figure for `COc1ccc([Si](C)(C)[C@H]2[C@H](CC(=O)N3Cc4ccccc4C[C@H]3CO)O[C@@]3(C(=O)N(Cc4ccc(N5CCOC5=O)cc4)c4ccccc43)[C@@H]2C)cc1` is 2.17; for `CC1CC/C=C\[C@H]2OC34C=CCN(C(C)C)C(=O)[C@H]3N(CCO)C(=O)[C@@H]4C2C(=O)O1` (some centres not stated) it is 0.323; for `COCCCNC(=O)[C@@H]1c2ccccc2C(=O)N(C(C)C)[C@H]1c1ccc(CO)cc1` it is 0.395. On the same count and under the same terms, as for `COc1cccc(C)c1NC(=O)O[C@H]1[C@H](OC(=O)Nc2ccccc2-c2ccccc2)[C@H](OC(=O)Nc2ccccc2-c2ccccc2)[C@@H](OC)O[C@@H]1CO`, the figure is 5.69. Still for that read-out and setting: the figure for `CC(C)c1ccc(NN2C(C(O)c3ccc(F)cc3)C=CC3C(=O)N(c4ccccc4)C(=O)C32)cc1` (configuration not stated) is 0.159. On to `C#CCN(Cc1ccccc1Br)[C@H](/C=C/c1ccccc1)[C@@H](O)Cc1ccccc1`, for which the z-score was 1.38. On the same count and under the same terms, the figure for `[N-]=[N+]=Nc1ccccc1C[C@]1(C(=O)NCC(O)CO)COC(c2ccc(OCCCO)cc2)=N1` (some centres not stated) is 0.69; for `O=C1O[C@@H](c2ccccc2)[C@@H](c2ccccc2)N2[C@@H](c3ccc(OCCO)cc3)[C@]3(C(=O)Nc4ccc(C#CC5=CCCCC5)cc43)[C@@H](C(=O)NC[C@H](O)c3ccccc3)[C@H]12` it is 4.09. The same measure, in the same setting: the figure for `CCCC=C(CCC)[C@@H](NS(=O)(=O)c1ccc(C(F)(F)F)cc1)c1ccccc1` is 3.03; for `CCCCCCCCCC(O)C1C=CC2C(=O)N(c3ccccc3)C(=O)C2N1Nc1cc(OC)c(OC)c(OC)c1` (configuration not stated) it is -0.236; for `O=C(c1ccccc1)N1C(=O)[C@]2(Cc3ccccc31)N=C(c1ccc(OCCCO)cc1)O[C@@H]2c1ccccc1` it is 3.7.

With `CCCCC=C[C@@H](NC(=O)OCc1ccccc1Cl)c1ccccc1`, the z-score is 2.28. Same read-out and setting: the figure for `COc1cc(C(O)C2C=CC3C(=O)N(C)C(=O)C3N2Nc2ccccc2)cc(OC)c1OC` (configuration not stated) is -0.299; for `C=CC[C@H](OC(=O)Nc1ccc(SC)cc1)c1ccc(O)c2ccccc12` it is -1.38. Still for that read-out and setting: as for `[N-]=[N+]=Nc1ccccc1C[C@@]1(C(=O)N2CCOCC2)N=C(c2ccc(OCCCO)cc2)O[C@@H]1c1ccccc1`, the figure is 0.0666.

Consider `COc1ccc(C(=O)Nc2ccc(CN3C(=O)[C@]4(O[C@H](CC(=O)N5Cc6ccccc6C[C@H]5CO)[C@@H]([Si](C)(C)c5ccc(OC)cc5)[C@@H]4C)c4ccccc43)cc2)cc1`, for which the z-score was 3.94.

In the case of `C=CCNC(=O)[C@@H]1[C@H]2C(=O)O[C@H](c3ccccc3)[C@H](c3ccccc3)N2[C@H](c2ccc(O)cc2)[C@@]12C(=O)N(C(=O)OCCOC)c1ccc(C#CC3=CCCCC3)cc12`, the z-score is 0.969. Regarding `C=CCOC(=O)[C@@]1(Cc2ccccc2)C[C@H]2CO[C@H](c3ccc(OC)cc3)N2C1=O`, the z-score is 0.0326.

Source of the values: PubChem BioAssay.
